Earlier results on 15 molecules are cited in PubChem BioAssay AID977611.

The series is described as follows: PubChem AID 977611. The conditions noted are these: PDB protein-ligand complexes, literature Kd.

Among all 3,900 compounds or so, about 3,900 (100%) were called active. No cut-off is given here; in the data, nearly all actives have Kd up to about 4200 µM. The set was probably picked from earlier hits. The list shows a part of the results. Where a SMILES comes first, the peptide text is derived from it. Square brackets hold non-standard residues; d marks the D form. Residues, ends and D or L forms follow the SMILES beside them. Peptide text beside a SMILES is read from it. [ ]: non-standard residue; d: D form. The star is where a group is joined. Lys(Me3) = C[N+](C)(C)CCCC[C@H](N)C(=O)O; Orn(CH(NH2)2) = NC(N)NCCC[C@H](N)C(=O)O; X1 = C[C@H](Cc1ccc(O)cc1)N*; Leu(ol) = CC(C)C[C@H](N)CO

For `CC[C@H](C)[C@H](N)C(=O)N[C@@H](CCC(N)=O)C(=O)N1CCC[C@H]1C(=O)N1CCC[C@H]1C(=O)N1CCC[C@H]1C(=O)N[C@H](C(=O)N[C@@H](CC(N)=O)C(=O)N[C@@H](CCCNC(N)N)C(=O)N[C@@H](CC(N)=O)C(=O)N[C@@H](CC(C)C)C(=O)N[C@@H](CCCCN)C(=O)N1CCC[C@H]1C(=O)N[C@@H](CC(=O)O)C(=O)N[C@H](C=O)CCCNC(N)N)C(C)C` (H-IQPPPVN[Orn(CH(NH2)2)]NLKPD[Orn(CH(NH2)2)]-aldehyde), for the setting “protein: GROWTH FACTOR RECEPTOR-BOUND PROTEIN 2 SH3 DOMAIN, PDB entry 2vwf”, the Kd (in general, the equilibrium constant for the complex coming apart) was 8.7 µM (active).

Turning to `CN1C=CN(CCCN2c3ccccc3Sc3ccc(C(F)(F)F)cc32)C=C1`, the Kd (protein: human calmodulin (CaM), PDB entry 1ctr) is 1 µM (active).

Turning to `COC(=O)c1cc(N)cc(-c2c(C)noc2C)c1`, the Kd (protein: ATPase family AAA domain-containing protein 2 ATAD2A bromodomain, PDB entry 4tte) is 202 µM (active).

Consider `Cn1cc(O[C@@H]2O[C@H](CO)[C@H](O)[C@H](O)[C@H]2O)c2ccccc21`, for which the Kd (protein: PA-I galactophilic lectin, PDB entry 4ljh) was 19.4 µM (active).

For the molecule `CC(=O)NCCCC[C@H](NC(=O)[C@@H](NC(=O)CNC(=O)CNC(=O)[C@@H](NC(=O)[C@@H](N)CO)[C@@H](C)O)C(C)C)C(=O)N[C@@H](CCCCN)C(=O)N1CCC[C@H]1C(=O)N[C@@H](Cc1cnc[nH]1)C(=O)N[C@@H](CCCNC(N)N)C(=O)N[C@@H](Cc1ccc(O)cc1)C(=O)N[C@@H](CCCCN)C(=O)N[C@@H](CS)C(=O)O`, the Kd (protein: Histone acetyltransferase PCAF, PDB entry 2rnx) is 402 µM (active).

In the case of `CC[C@H](C)[C@H](NC(=O)[C@H](Cc1cnc[nH]1)NC(=O)[C@@H](NC(=O)[C@H](CCCNC(N)N)NC(=O)[C@H](CCCCN)NC(=O)[C@@H](N)CCCNC(N)N)[C@@H](C)CC)C(=O)NCC(=O)N1CCC[C@H]1C(=O)NCC(=O)N[C@@H](CCCNC(N)N)C(=O)N[C@@H](C)C(=O)N[C@@H](Cc1ccccc1)C(=O)N[C@@H](Cc1ccc(O)cc1)C(=O)N[C@@H](C)C(=O)N[C@H](C=O)[C@@H](C)O`, the Kd (protein: anti-HIV-1 Fab 537-10D, PDB entry 3ghe) was 1.3 µM (active).

For `CC(C)[C@H](NC(=O)CNC(=O)CNC(=O)[C@@H](NC(=O)[C@H](C)N)[C@@H](C)O)C(=O)N[C@@H](CCCC[N+](C)(C)C)C(=O)N[C@@H](CCCCN)C(=O)N1CCC[C@H]1C(=O)N[C@@H](Cc1cnc[nH]1)C(=O)N[C@@H](CCCNC(N)N)C(=O)N[C@H](C)Cc1ccc(O)cc1` (H-ATGGV[Lys(Me3)]KPH[Orn(CH(NH2)2)]-X1), the Kd (protein: PHD finger protein 1, PDB entry 2m0o) is 4.2 µM (active).

For the molecule `O[C@@H]1[C@H](O)[C@@H](O[P+](O)(O)O)[C@H](O[P+](O)(O)O)[C@@H](O)[C@@H]1O[P+](O)(O)O`, the Kd (protein: Ligand-Binding Domain of rat InsP3 Receptor, PDB entry 3t8s) is 0.00282 µM (active) and the Kd (protein: Rabphilin-3A, PDB entry 4np9) is 9.4 µM (active).

In the case of `Nc1ncnc2c1ncn2[C@@H]1O[C@@H]2CO[P+](O)(O)O[C@@H]3[C@H](O)[C@@H](CO[P+](O)(O)O[C@@H]1[C@@H]2O)O[C@H]3n1cnc2c1NC(N)NC2=O` (stereo partly drawn), where the note is “protein: Stimulator of interferon genes protein, PDB entry 4loi”, the Kd was 0.17 µM (active).

Turning to `NC1NC(=O)c2ncn([C@@H]3O[C@@H]4CO[P+](O)(O)O[C@H]4[C@H]3O)c2N1` (stereo partly drawn), the Kd (protein: Diguanylate cyclase, PDB entry 4kg1) is 0.274 µM (active).

For the molecule `Nc1ncnc2c1ncn2[C@@H]1O[C@@H]2CO[P+](O)(O)O[C@@H]3[C@H](O)[C@@H](CO[P+](O)(O)O[C@H]2[C@H]1O)O[C@H]3n1cnc2c1NC(N)NC2=O` (stereo partly drawn), the Kd is, setting by setting: (protein: Stimulator of interferon genes protein, PDB entry 4ksy) 0.00379 µM (active); (protein: Stimulator of interferon genes protein, PDB entry 4loh) 0.11 µM (active); (protein: Stimulator of interferon genes protein, PDB entry 4loj) 0.3 µM (active).

With `CSCC[C@H](NC(=O)[C@@H]1CCCN1C(=O)[C@@H](NC(=O)[C@H](CCCNC(N)N)NC(=O)[C@H](CO)NC(=O)CN)[C@@H](C)O[P+](O)(O)O)C(=O)N[C@@H](Cc1ccc(O)cc1)C(=O)NCC(=O)O` (HELM PEPTIDE1{G.S.[NC(N)NCCC[C@H](N[*:1])C(=O)[*:2]].[C[C@@H](O[P+](O)(O)O)[C@H](N[*:1])C(=O)[*:2]].P.M.Y.G}$$$$V2.0), the Kd (protein: RNA polymerase-associated protein RTF1 homolog, PDB entry 4l1u) is 5.45 µM (active).

For `CC(C)C[C@H](NC(=O)[C@H](CC(C)C)NC(=O)[C@H](CCCNC(N)N)NC(=O)[C@H](CO)NC(=O)[C@H](CC(C)C)NC(=O)[C@H](CCCNC(N)N)NC(=O)[C@@H]1CCCN1C(=O)CN)C(=O)N[C@@H](CO)C(=O)N[C@@H](Cc1ccc(O)cc1)C(=O)N[C@@H](C)C(=O)O` (HELM PEPTIDE1{G.P.[NC(N)NCCC[C@H](N[*:1])C(=O)[*:2]].L.S.[NC(N)NCCC[C@H](N[*:1])C(=O)[*:2]].L.L.S.Y.A}$$$$V2.0), the Kd (protein: rat Tom20(translocases of outer mitochondrial membranes), PDB entry 1om2) is 20 µM (active).

Take `CC(C)[C@H](NC(=O)[C@H](CCC(=O)O)NC(=O)[C@H](C)NC(=O)[C@H](Cc1ccc(O)cc1)NC(=O)[C@H](CO)NC(=O)[C@@H]1CCCN1C(=O)[C@@H]1CCCN1C(=O)[C@H](C)NC(=O)[C@@H](N)CCC(=O)O)C(=O)O` (H-EAPPSYAEV-OH): for the setting “protein: 3rd WW domain of Human Nedd4, PDB entry 4n7h”, the Kd is 3.3 µM (active).

For `CC(C)C[C@@H](CO)NC(=O)[C@H](CO)NC(=O)[C@H](CCCNC(N)N)NC(=O)[C@H](CC(C)C)NC(=O)[C@H](CO)NC(=O)[C@H](C)NC(=O)[C@H](CC(C)C)NC(=O)[C@@H]1CCCN1C(=O)[C@H](Cc1ccc(O)cc1)NC(=O)[C@H](CC(C)C)NC(=O)[C@@H](N)CCC(=O)O` (H-ELYPLASL[Orn(CH(NH2)2)]S[Leu(ol)]), the dissociation constant Kd (protein: ALIX, PDB entry 2r05) was 7 µM (active).
